Source: PubChem (several laboratories)
M18AAP inhibitor – PfM18AAP inhibitors, malaria aminopeptidase, primary screen, biochemical, QFRET, recombinant enzyme; inhibition, % at 7.35 µM; 1.2% of 290,000 active; AID 1822, 2009; H-Glu-NHMec fluorogenic cleavage;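 active = inhibition above the campaign mean inhibition over all tested compounds plus 3 SD, cut at about 28% in these data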
CTSL1 counter – Fasciola hepatica cathepsin L1 inhibitors, primary screen, counter-screen for PFM18AAP inhibitor project, biochemical, QFRET, fluorogenic peptide substrate | recombinant F. hepatica cathepsin L1, Z-Leu-Arg-MCA fluorescence | inhibition, % at 5.96 µM | 0.49% of 300,000 active | AID 1906, 2009;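 active = inhibition above the mean of all tested compounds plus 3 SD, set per screening campaign, cut at about 17% in these data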
Calb FLC – C. albicans growth inhibition with fluconazole, primary screen, CaCi-2 strain, Alamar Blue fluorescence. 0.57% of 300,000 active. C. albicans CaCi-2 (fluconazole-resistant clinical isolate) + fluconazole, 48 h. growth inhibition, % (concentration not given with the values). AID 1979, 2009;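 active = growth inhibition above about 58% in most replicates, limit read from the data, passing the limit was not always enough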;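 note: all wells also contain fluconazole at 8 µg/ml as a sub-toxic cotreatment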
Rin1 Abl inh – inhibitors of Rin1-Abl protein binding, primary screen, biochemical, TR-FRET; Tyrosine-protein kinase ABL1 (Homo sapiens) + Ras and Rab interactor 1 (Homo sapiens), …; inhibition, % at 7.35 µM; 0.4% of 360,000 active; in the data active = inhibition above about 5%, passing the limit was not always enough
Target sequence (P00519 whole entry, looked up): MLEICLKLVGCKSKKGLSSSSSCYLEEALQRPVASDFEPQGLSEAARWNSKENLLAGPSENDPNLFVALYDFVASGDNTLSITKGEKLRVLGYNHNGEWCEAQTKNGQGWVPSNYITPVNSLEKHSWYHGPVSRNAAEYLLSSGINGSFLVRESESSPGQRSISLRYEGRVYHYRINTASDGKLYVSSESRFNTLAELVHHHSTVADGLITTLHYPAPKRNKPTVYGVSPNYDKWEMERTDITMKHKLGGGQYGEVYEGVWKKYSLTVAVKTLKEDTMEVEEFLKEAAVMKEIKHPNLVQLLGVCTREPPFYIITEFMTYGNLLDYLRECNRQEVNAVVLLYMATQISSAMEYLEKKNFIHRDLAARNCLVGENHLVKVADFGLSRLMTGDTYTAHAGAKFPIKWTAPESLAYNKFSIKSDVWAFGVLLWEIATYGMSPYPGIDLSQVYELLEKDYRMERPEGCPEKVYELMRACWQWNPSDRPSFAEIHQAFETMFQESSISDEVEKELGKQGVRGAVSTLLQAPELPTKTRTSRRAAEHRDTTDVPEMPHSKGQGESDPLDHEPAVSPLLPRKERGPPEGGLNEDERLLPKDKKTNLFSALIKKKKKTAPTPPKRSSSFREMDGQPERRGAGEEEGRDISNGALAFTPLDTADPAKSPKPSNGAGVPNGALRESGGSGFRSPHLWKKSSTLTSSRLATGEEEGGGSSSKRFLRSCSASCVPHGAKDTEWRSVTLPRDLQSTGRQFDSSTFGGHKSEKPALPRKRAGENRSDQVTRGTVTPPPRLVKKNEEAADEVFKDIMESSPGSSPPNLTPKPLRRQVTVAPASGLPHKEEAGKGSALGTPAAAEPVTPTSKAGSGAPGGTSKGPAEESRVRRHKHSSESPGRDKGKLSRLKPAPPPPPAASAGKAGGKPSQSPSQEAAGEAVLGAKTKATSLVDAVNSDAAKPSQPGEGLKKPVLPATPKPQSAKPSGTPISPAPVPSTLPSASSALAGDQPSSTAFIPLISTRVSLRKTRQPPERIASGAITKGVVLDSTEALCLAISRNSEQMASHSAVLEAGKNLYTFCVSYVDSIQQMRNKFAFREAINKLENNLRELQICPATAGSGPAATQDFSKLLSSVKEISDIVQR
Target sequence (Q13671 whole entry, looked up): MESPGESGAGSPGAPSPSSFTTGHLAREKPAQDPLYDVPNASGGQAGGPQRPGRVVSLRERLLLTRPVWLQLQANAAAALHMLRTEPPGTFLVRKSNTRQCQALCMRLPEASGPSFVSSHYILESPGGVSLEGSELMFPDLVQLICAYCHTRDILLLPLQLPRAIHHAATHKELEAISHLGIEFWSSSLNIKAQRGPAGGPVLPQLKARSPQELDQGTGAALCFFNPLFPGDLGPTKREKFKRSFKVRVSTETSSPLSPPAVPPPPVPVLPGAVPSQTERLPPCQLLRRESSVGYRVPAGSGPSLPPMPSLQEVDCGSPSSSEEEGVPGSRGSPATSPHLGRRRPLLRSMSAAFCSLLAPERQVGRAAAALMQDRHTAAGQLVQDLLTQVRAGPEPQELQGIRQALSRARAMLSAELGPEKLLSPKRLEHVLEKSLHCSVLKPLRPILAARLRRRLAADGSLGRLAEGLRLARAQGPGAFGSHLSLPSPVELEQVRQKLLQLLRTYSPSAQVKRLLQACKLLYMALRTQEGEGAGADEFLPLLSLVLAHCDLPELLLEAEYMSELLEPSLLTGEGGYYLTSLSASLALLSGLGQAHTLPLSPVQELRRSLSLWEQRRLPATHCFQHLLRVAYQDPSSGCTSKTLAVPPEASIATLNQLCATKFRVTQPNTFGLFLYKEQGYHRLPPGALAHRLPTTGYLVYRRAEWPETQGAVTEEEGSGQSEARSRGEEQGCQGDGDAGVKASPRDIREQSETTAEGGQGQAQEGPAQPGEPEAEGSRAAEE
Rin1-Abl confirm – Rin1-Abl binding inhibitor retest, confirmation, biochemical, TR-FRET; AID 602124, 2011; shares compounds with Rin1 Abl inh; purified proteins; inhibition, % at 7.35 µM; 49% of 1,300 active
GFP quench – GFP fluorescence inhibitors and quenchers, artefact control for Rin1-Abl interaction inhibitor project, biochemical; shares compounds with Rin1 Abl inh; inhibitors/quenchers counterscreen; inhibition, % at 6.75 µM; 8.5% of 1,300 active; AID 602125, 2011;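 note: ABL1-eGFP fusion protein alone without its partner RIN1-SBP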
GFP quench dose – GFP fluorescence inhibitors and quenchers, dose response, artefact control for Rin1-Abl interaction inhibitor project, biochemical; AID 602182, 2012; shares compounds with Rin1 Abl inh; IC50, µM; 230 tested, under 10 active; GFP fluorescence interference/quenching counterscreen; call rule not given here;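 note: ABL1-eGFP fusion protein alone without its RIN1 binding partner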
Hits are given with their value; 0 = inactive; ? = inconclusive; - = no result shown. An excerpt weighted towards active compounds, which were near 2.1% of everything screened. Cut-off read from the data, not from the text of the source, unless noted: active = inhibition above about 6.5%; inactive = the rest.

SMILES	M18AAP inhibitor	CTSL1 counter	Calb FLC	Rin1 Abl inh	Rin1-Abl confirm	GFP quench	others
Cc1cc2c(cc1C)C(=O)C(Br)=C(N)C2=O	-	-	-	0	-	-
COc1ccc(CNC(=O)CCSCc2cccc(Cl)c2)c(OC)c1	0	0	0	5.2	0	0
COc1ccc(C(C(=O)NC2CCCCC2)N(C(=O)CCl)c2ccc(C)cc2)cc1 (centres undefined)	0	0	0	0	-	-
CCCCCCCC(=O)NNC(=O)c1ccc([N+](=O)[O-])cc1	0	0	0	0	-	-
CCOC(=O)C1=CCC(c2ccccc2Cl)N(S(=O)(=O)c2ccc(C)cc2)C1 (centres undefined)	-	-	-	0	-	-
COc1ccc(N2C(=O)/C(=C/c3cccnc3)NC2=S)cc1	0	0	0	0	-	-
CCc1nn(CC(=O)N2CCC(C(N)=O)CC2)c(=O)c2cc3occc3n12	0	0	0	11.8	0	0
CC1(c2nnc(-c3ccc(F)cc3)o2)CC(c2ccccc2)=NO1 (centres undefined)	-	0	0	0	-	-
CCOC(=O)CCCCC(=O)c1[nH]c(=O)[nH]c1CSc1nc(-c2ccccc2)c(C#N)c(=O)[nH]1	0	0	0	61.0	75.5	0	GFP quench dose=0
CCOC(=O)C1=CCN(S(=O)(=O)c2ccc(C)cc2)C1c1cccc(F)c1 (centres undefined)	-	-	-	0	-	-
CCN1CCN(CC(=O)N2N=C(c3cccs3)CC2c2ccc(C)cc2)C(=O)C1=O (centres undefined)	0	0	0	0	-	-
COCCNC(=O)c1cc(-c2ccccn2)nc2ccc(S(=O)(=O)N3CCC(C)CC3)cc12	0	0	0	17.0	0	0
Cn1c(=O)c2c(ncn2CC(=O)N2CCN(S(=O)(=O)c3ccc(Cl)cc3)CC2)n(C)c1=O	0	0	0	0	-	-
Oc1ccc(/C=N/N2CCN(C3c4ccccc4-c4ccccc43)CC2)cc1	0	0	0	0	-	-
COc1ccc(NC(=S)N2CCN(C/C=C/c3ccccc3)CC2)cc1	0	0	0	9.3	0	0
CN1CCN(C(=O)CSc2nc(-c3ccncc3)ccc2C#N)CC1	0	0	0	10.4	17.2	0	GFP quench dose=0
CCCOc1ccc(/C=N/NC(=O)CSc2ccccn2)cc1OC	0	0	0	16.1	21.9	0	GFP quench dose=0
Cc1cc(NC(=O)c2ccc([N+](=O)[O-])cc2)n(CCC#N)n1	0	0	0	0	-	-
Cc1nc2ccccc2n1CC(=O)c1ccc(O)c(O)c1	-	-	-	32.6	21.4	6.6
CCOC(=O)C1(C)CCCN1C(=O)c1ccc(C(F)(F)F)nc1C (centres undefined)	-	-	-	0	-	-
CCN1CCN(Cc2oc(CO)cc(=O)c2O)CC1	0	0	?	5.0	0	0
Cc1ccc(-c2nc(N/N=C/c3cccc([N+](=O)[O-])c3)c3ccccc3n2)cc1	0	0	0	0	-	-
O=C1C=CC(=O)c2c(O)c(N3CCN(CCOCCO)CC3)c(Br)c(O)c21	-	-	-	39.4	54.4	25.0
Cc1ccc(C(=O)N/N=C/c2cccc(OC(=O)/C=C/c3ccco3)c2)cn1	0	0	0	0	-	-
COc1ccc(S(=O)(=O)N2CCCCCC2)cc1C(=O)Nc1ccc(C(=O)N(C)C)cc1	-	-	-	38	43	0	GFP quench dose=0
SMILES	M18AAP inhibitor	CTSL1 counter	Calb FLC	Rin1 Abl inh	Rin1-Abl confirm	GFP quench	others
CC1(C)CC(=O)C/C(=N/Nc2nc3ccccc3s2)C1	0	0	0	0	-	-
CC1=Nc2ccccc2NC(=O)C1Sc1nnc(C)s1 (centres undefined)	0	0	0	6.4	0	0
COc1cccc(OC)c1C(=O)NC(=O)Nc1c(F)cc(F)cc1F	0	0	0	0	-	-
N#CC1=C(N)Oc2nc[nH]c(=O)c2C1c1cccs1 (centres undefined)	0	0	0	0	-	-
C1CCC(c2nn3c(-c4n[nH]c5c4CCC5)nnc3s2)CC1	0	0	0	25	14	0
CC(=O)c1ccc(OCCCC(=O)OCC(=O)N2CCN(c3ccccc3)CC2)cc1	0	0	0	0	-	-
COCCn1c(C)nnc1SCC(=O)NNC(=O)c1ccc(Cl)cc1	0	0	0	0	-	-
Cc1cc(C)cc(OCc2nnc(SCC(=O)c3ccc(Br)cc3)o2)c1	0	0	0	4.7	0	0
CC(=O)c1ccc(OCCCC(=O)N2CCN(S(=O)(=O)c3ccc(C)cc3C)CC2)cc1	-	0	0	7.5	0	0
CCOC(=O)C1=CN(C(C)C)CCC1=O	-	-	-	0	-	-
Cc1ccc(-n2c(SCC(=O)N3CCCc4ccccc43)nnc2-c2cccnc2)c(C)c1	0	0	0	8.7	13.3	0
CCC1CCCCN1CCCNC(=O)c1ccc2c(c1)c(C)c(C)n2CC (centres undefined)	0	0	0	14.8	0	0
Cc1cc(C)nc(NC(=O)c2c(Cl)cccc2Cl)n1	0	0	0	4.4	0	0
O=C(NCc1ccccc1)C(c1ccccn1)N(C(=O)c1csnn1)c1ccccc1F (centres undefined)	0	0	0	0	-	-
COc1ccc2cnn(CCOc3ccccc3)c(=O)c2c1OC	0	0	0	14.1	0	0
Cc1[nH][nH]c(=O)c1C(c1c(C)[nH][nH]c1=O)c1cn(Cc2ccc(Cl)c(Cl)c2)c2ccccc12	0	0	0	14.2	0	0
O=C(NC1CCCCC1)c1cc(-c2cccc(Cl)c2)on1	0	0	0	0	-	-
CCN(CC)C(=O)CP(=O)(c1ccccc1)c1ccccc1	0	0	0	0	-	-
COc1ccc(CC(=O)Nc2ccc(S(=O)(=O)N3CCCCC3)cc2)cc1OC	0	0	0	10	6.7	0
CCOC(=O)c1ccc(NC(=O)c2ncn3c2C(=O)NC[C@H]3C)cc1	-	-	-	0	-	-
COc1ccc(OC)c(NC(=O)CCC(=O)Nc2nnc(C(C)C)s2)c1	0	0	0	0	-	-
CNc1ncnc2c1ncn2-c1ccccc1	-	-	-	0	-	-
Cc1nc(-c2ccc(C(=O)N3CCCC3)cc2)cs1	0	0	0	6.2	0	0
Oc1ccc2nnc3c(Br)cnn3c2c1	0	0	0	0	-	-
CC(=O)N/N=C\c1cccc(OC/C=C/c2ccccc2)c1	0	-	0	0	-	-
COC(=O)c1ccc(COC(=O)c2ccc(-n3cnnn3)cc2)o1	0	0	0	22.9	20.3	0	GFP quench dose=0
Cc1cc(C)c(NS(=O)(=O)c2ccc3c(c2)oc(=O)n3C)c(C)c1	-	-	-	0	-	-
CC(C)n1cc(CN2CCC(C(=O)Nc3cccc(-c4cscn4)c3)CC2)cn1	0	0	0	10.8	23.6	0	GFP quench dose=0
CCC1C(=O)NCCN1C(=O)c1ccc(OC)c(OC2CCN(C(C)=O)CC2)c1 (centres undefined)	0	0	0	8.4	0	0
COc1ccccc1N1CCN(Cc2cc(Br)c(O)c3ncccc23)CC1	0	0	88.3	9.7	0	0
